Experimental data published in PubChem BioAssay (NCI).
Where “and” joins values, the source holds several entries; their conditions need not be identical. Equal values may be shown once. This is part of a sample that, as a whole, favours compounds with a hit. Of some 83,000 tested, about 20% had one in any assay.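 A percent growth of 40 corresponds to 60% growth inhibition; 0 means no net growth; -100 means all cells died. Active threshold: below 10.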 Calls of active or inactive are those of the source.

test system: KM12 colon; experiment: NCI-60 one-dose screen, 48 h (100 = growth as untreated, 0 = no growth, -100 = all killed); settings: 10 µM unless noted

Compound | growth
NNC(=O)Nc1ccccc1 | 99.1% (inactive)
Cc1nc2c(=O)[nH]c(=S)[nH]c2[nH]c1=O | 109% (inactive)
Oc1cccnc1CN1CCOCC1 | 112% (inactive) and 108% (inactive)
O=C1c2ccccc2CN1c1ccccc1 | 101% (inactive)
COC1C(OC(N)=O)C(O)C(Oc2ccc3c(O)c(NC(=O)c4ccc(O)c(CC=C(C)C)c4)c(=O)oc3c2C)OC1(C)C (stereo unspecified) | 110% (inactive) and 101% (inactive)
C/C=C/C(=O)OCCCCCCCCCCCC | 105% (inactive)
